# Only some compounds are listed: those with a hit (about 1.7% of all), similar ones and a draw of the others.
# GLP1R cytotox = cytotoxicity counter-screen for GLP-1 receptor inverse agonists; HEK293 cAMP-luciferase reporter cells, luminescence, 24 h; Potency, µM (titrated, usually from 38.3 µM), usual class: inhibitors; hit rate 0.13% among 410,000; AID 624418;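 note: loss of luciferase light is scored as toxicity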
#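 Step one: seed cells (200 cells/uL, DMEM with 10% Nu serum, 1% pen-strep). Step two: 12-hour incubation at 37 deg C. Step three: pin 23 nL compound, incubate 24 hr. Step four: add luciferase reagent, read luminescence 12 min later.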
# PTHR1 ag = activates the human parathyroid hormone receptor PTHR1; HEK293 GP2 PTHR1 cells, GloSensor cAMP luminescence, 1 h; hit rate 0.075% among 410,000; Q03431; Potency, µM (doses to about 115 µM), hits mostly activators; note: nearly all actives have a fitted effect of over 55% in size
# Target sequence (Q03431 whole entry, looked up): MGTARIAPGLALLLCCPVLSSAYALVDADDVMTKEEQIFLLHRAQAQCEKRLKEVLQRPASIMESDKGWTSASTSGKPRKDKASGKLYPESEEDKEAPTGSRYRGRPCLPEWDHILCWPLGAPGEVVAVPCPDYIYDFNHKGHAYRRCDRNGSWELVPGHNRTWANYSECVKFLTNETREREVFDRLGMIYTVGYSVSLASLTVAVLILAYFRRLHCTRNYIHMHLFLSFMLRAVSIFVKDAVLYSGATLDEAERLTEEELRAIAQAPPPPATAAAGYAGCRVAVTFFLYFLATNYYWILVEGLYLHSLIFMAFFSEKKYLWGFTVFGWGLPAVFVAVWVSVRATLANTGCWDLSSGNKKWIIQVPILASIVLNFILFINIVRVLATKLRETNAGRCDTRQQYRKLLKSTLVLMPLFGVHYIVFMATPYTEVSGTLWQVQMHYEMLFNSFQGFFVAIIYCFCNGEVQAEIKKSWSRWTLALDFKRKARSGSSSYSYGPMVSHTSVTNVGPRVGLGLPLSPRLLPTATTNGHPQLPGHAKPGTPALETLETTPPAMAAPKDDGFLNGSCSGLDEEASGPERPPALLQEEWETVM
#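 HEK-293-derived GP2 cells expressing PTHR1 and a GloSensor cAMP reporter, 3,000/well, plated overnight, given luciferin plus IBMX (each 0.5 mM as added) for 1 h at 37 °C, then compound for 1 h at 37 °C. Luminescence was read after 15 min at room temperature.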
# GLP-1R agonist = agonists of human GLP-1 receptor; HEK293 GLP-1R CRE-luciferase, luminescence, 4-6 h; cells express a hypersensitive GLP-1R form; Potency, µM (doses to about 45.6 µM), usual class: activators; P43220; hit rate 0.007% among 380,000
# GLP-1R inv ag = GLP-1 receptor (human) inverse agonism | P43220 | HEK293 GLP-1R CRE-luciferase, luminescence, 24 h; GLP-1R form is constitutively active | Potency, µM (titrated, usually from 38.3 µM), usual class: inhibitors | hit rate 1.6% among 410,000; note: nearly all actives have a fitted effect of over 55% in size
#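 GLP-1R inverse agonism mode: basal reporter luminescence in engineered HEK293 cells measured after one day of compound exposure at 37 deg C, with a 12 min room-temperature detection step.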
# Numbers stand for hits; 0 = inactive; ? = inconclusive; - = no result shown. Calls come from the whole dose curve; as a rule, active = well fitted curve in the direction sought with a large enough effect; inconclusive = small, poorly fitted or top-dose-only effect, or another doubt; inactive = no such curve, though single readings can be large; an effect the other way counts as inactive or inconclusive.
SMILES,GLP1R cytotox,PTHR1 ag,GLP-1R agonist,GLP-1R inv ag
CCOC(=O)c1c2c(n(-c3ccc(OC)cc3)c1C)C(=O)C(=O)c1ccccc1-2,3.2µM,0,0,?
OC(COc1ccc(CNCCc2ccc(C(F)(F)F)cc2)cc1)CN1CCCCC1 (configuration not stated),?,0,0,2.2µM
Cc1cccc(NNC(N)=S)c1,0,0,0,0
O=C1c2ccccc2C(=O)c2cc(N3CCCCC3)ccc21,0,0,0,0
Clc1ccc(-c2cc(CN3CCCCC3)no2)cc1Cl,0,0,0,10µM
Cn1nc(C(C)(C)C)c([N+](=O)[O-])c1C(=O)NCCO,0,0,0,0
C[N+]12CCCC[C@@H]1CCC(=C(c1cccs1)c1cccs1)C2 (some centres not stated),-,-,0,-
CCOc1cccc(CN2CCC(n3nccc3NC(=O)CCCc3ccccc3)CC2)c1,0,0,0,10µM
O=C1c2cccc(Cl)c2C(=O)c2c1cccc2N1CCCC1,?,0,0,6.31µM
Cc1ccc(Cl)cc1Nc1nn2c(=O)c3ccc(C(=O)NC4CCCCC4)cc3nc2s1,0,0,-,0
Cc1cccc(OCC(=O)Nc2ccc3c(c2)OCO3)c1C,0,0,0,0
Cc1ccc(S(=O)(=O)NCCSCc2ccccc2)cc1,0,0,0,?
CC1CCCCN1S(=O)(=O)c1ccc2c(c1)oc(=O)n2CC(=O)Nc1ccc(Cl)cc1 (configuration not stated),0,0,-,0
O=C(CCl)Nc1cccc(S(=O)(=O)NC2=NCCCCC2)c1,11.2µM,0,0,?
O=C(CSc1nc2c([nH]c3ccccc32)c(=O)n1-c1ccc(F)cc1)NCc1ccccc1,0,0,0,0
CCCCOC(=O)C1=C(C)NC(=O)NC1c1cccc([N+](=O)[O-])c1 (configuration not stated),0,0,0,0
Clc1ccc(OCCOCCN2CCc3ccccc3C2)c(Cl)c1,?,0,0,11µM
Clc1ccc(-c2nnc(NC3=NCCCCC3)o2)cc1,0,0,0,4.47µM
CCNC(=S)N/N=C/c1cc(C)ccc1C,5.6µM,0,0,4.5µM
CCc1ccc2nc(N(Cc3cccnc3)C(C)=O)sc2c1,0,0,-,0
Cc1ccc2nc(SCC3CCCCO3)[nH]c2c1 (configuration not stated),0,0,0,3.55µM
CCOC(=O)C1(CC2CC2)CCN(C(=O)c2cc(OC)nc3ccccc23)CC1,0,0,?,?
Cc1ccc(CNC(=O)COC(=O)c2cc(C)oc2C)cc1,0,0,0,0
CC1CCN(C(=S)NC(=O)c2ccc(C(C)(C)C)cc2)CC1,?,0,0,8.91µM
Cc1csc(N=Nc2ccc(N(C)C)cc2)[n+]1[O-],3.98µM,0,0,?
SMILES,GLP1R cytotox,PTHR1 ag,GLP-1R agonist,GLP-1R inv ag
Cc1c(CNC2CCCCCC2)c(C(=O)O)c(C)n1Cc1cccc(Cl)c1,0,0,-,0
CCOC(=O)N1CCN(C(=O)c2ccc3nc(N4CCCCC4)sc3c2)CC1,0,0,0,0
O=C(NCCn1cc(SCc2ccccc2)c2ccccc21)c1ccccc1F,0,0,0,10µM
COc1ccc(NC(=O)CC2C(=O)N(Cc3ccco3)C(=S)N2C(C)C)cc1 (configuration not stated),0,0,0,10µM
CN1CCN(CCOCCOc2c(Cl)cc(Cl)cc2Cl)CC1,0,0,0,11µM
CCOC(=O)c1sc(=S)n(-c2ccc(OC)cc2)c1C,0,0,0,?
COc1cccc(CNC(=O)C(C)n2ccc3cc(S(=O)(=O)N4CCCC4)ccc32)c1 (configuration not stated),0,0,0,0
CC(=O)N(Cc1ccc(F)cc1)C1=C(NCc2ccccc2)C(=O)c2ccccc2C1=O,?,0,0,10µM
COc1ccc(NC(C)C(=O)Nc2ccc(C(C)(C)C)cc2)cc1Cl (configuration not stated),0,0,0,4.5µM
O=C(CCC1CCCC1)N1CCc2c([nH]c3ccccc23)C1c1ccc(Cl)cc1 (configuration not stated),0,0,-,3.16µM
Cc1ccc(NC(=O)c2ncn(CCCNCCCc3ccccc3)n2)cc1C,0,0,0,?
COc1cccc(C(=O)Nc2ccc(NC(=O)C(C)(C)C)cn2)c1,0,0,0,13µM
Cc1ccc(C)c(OCC(=O)Nc2ccc3c(c2)OCO3)c1C,?,0,0,7.94µM
COCCCNCCOCCOc1ccc(Cl)cc1C(C)(C)C,?,0,0,3.55µM
CCCCOCCCNC(=O)C[C@@H]1C[C@@]2(C(=O)OC)CCCCC=C2N(CCc2ccc(OC)c(OC)c2)C1=O,0,0,-,0
O=C(c1[nH]c2ccccc2c1Sc1ccc(Cl)cc1)N1CCCCC1,0,0,-,10µM
Nc1nc(-c2ccccc2)c(CCCOc2ccc(NC(=O)CBr)cc2)c(=O)[nH]1,10µM,0,0,0
O=[N+]([O-])c1ccccc1NCCNS(=O)(=O)c1ccc(Cl)cc1,0,0,0,0
COc1ccc(S(=O)(=O)NCC(c2ccc(N(C)C)cc2)N2CCc3ccccc32)cc1F (configuration not stated),0,0,-,?
CNC(=S)N/N=C/c1cc(C)ccc1C,?,0,0,?
CN(C)CCNC(=O)C(=O)Nc1ccc2c(c1)N(S(=O)(=O)c1cccs1)CCC2,4.5µM,0,0,?
CCOC(=O)c1ccc(NC(=O)C(CC)Sc2nnc3c4ccccc4n(C)c3n2)cc1 (configuration not stated),0,0,-,0
CS(=O)(=O)N1CCc2cc(C(=O)Nc3ccc(Cl)c(C(F)(F)F)c3)ccc21,?,0,-,10µM

# Bioassay records: PubChem, National Center for Advancing Translational Sciences (NCATS)
